Source: PubChem BioAssay (EPA / NIEHS)
The source made the active and inactive calls. The calls were made as follows: active = hit-call score of the fitted dose curve at least 0.9, where 1 is the maximum; inactive = score below 0.9.

Legend:
[1] = read-out: TIMP metallopeptidase inhibitor 1 (TIMP1), TIMP1 (gene 7076); assay: BSK_hDFCGF_TIMP1: BioMAP Diversity Plus: hDFCGF Assay for TIMP metallopeptidase inhibitor 1 (TIMP1) Biomarker Activity (AID 2283062); conditions: primary human foreskin fibroblasts; actives raise or lower the signal
Procedure, shortened: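 TIMP-1 measured by ELISA 24 h after chemical dosing of primary human skin fibroblasts, with gain or loss fitted relative to DMSO. Parallel SRB staining (560 nm) monitored overt cytotoxicity.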

[2] = read-out: Monokine induced gamma interferon (MIG), CXCL9 (gene 4283); assay: BSK_hDFCGF_MIG: BioMAP Diversity Plus: hDFCGF Assay for Monokine induced gamma interferon (MIG) Biomarker Activity (AID 2283063); conditions: primary human foreskin fibroblasts; actives raise or lower the signal
Procedure, shortened: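 Human primary foreskin fibroblasts in the hDFCGF system, exposed to test chemical for 24 h; MIG measured by ELISA. Bidirectional curve fitting against DMSO negative control as activity baseline.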

[3] = read-out: Vascular cell adhesion molecule 1 (VCAM1), VCAM1 (gene 7412); assay: BSK_hDFCGF_VCAM1: BioMAP Diversity Plus: hDFCGF Assay for Vascular cell adhesion molecule 1 (VCAM1) Biomarker Activity (AID 2283065); conditions: primary human foreskin fibroblasts; actives raise or lower the signal
Procedure, shortened: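 ELISA readout of VCAM-1 on human dermal fibroblast primary cultures, 24 h after chemical exposure. Gain or loss of signal fitted in both directions against DMSO baseline.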

[4] = read-out: Intercellular Adhesion Molecule 1 (ICAM1), ICAM1 (gene 3383); assay: BSK_KF3CT_ICAM1: BioMAP Diversity Plus: KF3CT Assay for Intercellular Adhesion Molecule 1 (ICAM1) Biomarker Activity (AID 2283067); conditions: primary human keratinocytes with fibroblasts; actives raise or lower the signal
Procedure, shortened: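 Cell-surface ICAM-1 was measured by ELISA 24 h after dosing primary human skin keratinocytes co-cultured with fibroblasts. Parallel SRB staining tracked overt cytotoxicity. Gain or loss of signal was fitted relative to DMSO.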

[5] = read-out: Interferon-gamma inducible Protein 10 (IP10), CXCL10 (gene 3627); assay: BSK_KF3CT_IP10: BioMAP Diversity Plus: KF3CT Assay for Interferon-gamma inducible Protein 10 (IP10) Biomarker Activity (AID 2283068); conditions: primary human keratinocytes with fibroblasts; actives raise or lower the signal
Procedure, shortened: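 Signal is secreted/surface IP-10 by ELISA in a human primary skin co-culture of keratinocytes and foreskin fibroblasts, taken 24 h post-dosing; DMSO served as negative control.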

[6] = BSK_KF3CT_SRB: Viability Assessment in the BioMAP Diversity Plus: KF3CT Assay (AID 2283069); conditions: primary human keratinocytes with fibroblasts;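 also: total protein by sulforhodamine B staining as a cytotoxicity measure; read 24 h after compound addition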
Procedure, shortened: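 Human primary keratinocyte plus foreskin fibroblast co-culture exposed to chemicals for 24 h. Total protein measured by 0.1% sulforhodamine B staining after 10% TCA fixation, read at 560 nm; bidirectional fitting versus DMSO baseline.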

[7] = read-out: Interleukin-1 alpha (IL1a), IL1A (gene 3552); assay: BSK_KF3CT_IL1a: BioMAP Diversity Plus: KF3CT Assay for Interleukin-1 alpha (IL1a) Biomarker Activity (AID 2283070); conditions: primary human keratinocytes with fibroblasts; actives raise or lower the signal
Procedure, shortened: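 Human keratinocyte plus foreskin fibroblast primary co-culture, sampled 24 h after chemical dosing. IL-1a measured by ELISA; responses fitted bidirectionally against DMSO baseline (negative control), so gain or loss of signal both count.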

[8] = read-out: TIMP metallopeptidase inhibitor 2 (TIMP2), TIMP2 (gene 7077); assay: BSK_KF3CT_TIMP2: BioMAP Diversity Plus: KF3CT Assay for TIMP metallopeptidase inhibitor 2 (TIMP2) Biomarker Activity (AID 2283071); conditions: primary human keratinocytes with fibroblasts; actives raise or lower the signal
Procedure, shortened: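 Co-culture of human primary keratinocytes and foreskin fibroblasts, measured 24 h after chemical dosing. TIMP-2 quantified by ELISA and fitted in both directions relative to DMSO. Cytotoxicity checked in parallel cultures by SRB total-protein staining.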

[9] = read-out: Transforming growth factor beta 1 (TGFb1), TGFB1 (gene 7040); assay: BSK_KF3CT_TGFb1: BioMAP Diversity Plus: KF3CT Assay for Transforming growth factor beta 1 (TGFb1) Biomarker Activity (AID 2283072); conditions: primary human keratinocytes with fibroblasts; actives raise or lower the signal
Procedure, shortened: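 Human keratinocyte/foreskin fibroblast co-culture; TGF-b1 measured by ELISA 24 h after dosing, fitted bidirectionally versus DMSO. Cytotoxicity checked in parallel cultures by total protein (SRB staining, 560 nm).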

[10] = read-out: C-C motif chemokine 2 (Homo sapiens) (UniProt P13500); assay: BSK_KF3CT_MCP1: BioMAP Diversity Plus: KF3CT Assay for Monocyte Chemoattractant Protein 1 (MCP1/CCL2) Biomarker Activity (AID 2283073); conditions: primary human keratinocytes with fibroblasts; actives raise or lower the signal
Procedure, shortened: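 ELISA read-out of MCP-1, 24 h post-dose, in primary human skin keratinocytes co-cultured with fibroblasts. Parallel SRB staining monitors cytotoxicity; changes fitted both directions relative to DMSO.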

[11] = read-out: Matrix Metallopeptidase 9 (MMP9), MMP9 (gene 4318); assay: BSK_KF3CT_MMP9: BioMAP Diversity Plus: KF3CT Assay for Matrix Metallopeptidase 9 (MMP9) Biomarker Activity (AID 2283074); conditions: primary human keratinocytes with fibroblasts; actives raise or lower the signal
Procedure, shortened: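 Keratinocyte plus foreskin fibroblast human primary skin co-culture was dosed with chemical and MMP-9 was quantified by ELISA 24 h later. Bidirectional curve fitting used DMSO as negative control and activity baseline.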

[12] = read-out: urokinase plasminogen activator (uPA), PLAU (gene 5328); assay: BSK_KF3CT_uPA: BioMAP Diversity Plus: KF3CT Assay for urokinase plasminogen activator (uPA) Biomarker Activity (AID 2283075); conditions: primary human keratinocytes with fibroblasts; actives raise or lower the signal
Procedure, shortened: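 Human keratinocyte plus foreskin fibroblast primary co-culture exposed to chemical for 24 h. uPA levels were quantified by ELISA, and activity was fitted bidirectionally against a DMSO negative-control baseline.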

CD40, CD40 (gene 958) = assay: BSK_LPS_CD40: BioMAP Diversity Plus: LPS Assay for CD40 Biomarker Activity (AID 2283076); conditions: primary human HUVEC with PBMC; actives raise or lower the signal
Procedure, shortened: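 In the LPS system of human endothelial cells with peripheral blood mononuclear cells, CD40 levels were read by ELISA 24 h post-treatment. Signal changes in either direction were fitted against the DMSO baseline, with parallel SRB protein staining.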

[13] = read-out: E-selectin (Homo sapiens) (UniProt P16581); assay: BSK_LPS_Eselectin: BioMAP Diversity Plus: LPS Assay for Eselectin Biomarker Activity (AID 2283077); conditions: primary human HUVEC with PBMC; actives raise or lower the signal
Procedure, shortened: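 E-selectin ELISA on LPS-stimulated endothelial cell/PBMC co-cultures, read 24 h post-treatment; gains and losses fitted against DMSO. Parallel SRB staining (0.1% SRB after 10% TCA fixation, 560 nm) flags overt cytotoxicity.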

[14] = read-out: Interleukin-8 (IL8), CXCL8 (gene 3576); assay: BSK_LPS_IL8: BioMAP Diversity Plus: LPS Assay for Interleukin-8 (IL8) Biomarker Activity (AID 2283078); conditions: primary human HUVEC with PBMC; actives raise or lower the signal
Procedure, shortened: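 ELISA read-out of IL-8 after 24 h chemical treatment of LPS-activated endothelial/PBMC human primary co-cultures. Changes either up or down relative to DMSO; overt cytotoxicity checked by sulforhodamine B staining in parallel wells.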

[15] = BSK_LPS_SRB: Viability Assessment in the BioMAP Diversity Plus: LPS Assay (AID 2283079); conditions: primary human HUVEC with PBMC;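 also: total protein by sulforhodamine B absorbance as a cytotoxicity measure; measured one day after compound addition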
Procedure, shortened: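 SRB viability endpoint: cells fixed with 10% TCA, stained with 0.1% SRB, read at 560 nm, 24 h post-dose. HUVEC/PBMC co-culture; signal change in either direction scored relative to DMSO.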

[16] = read-out: Interleukin-1 alpha (IL1a), IL1A (gene 3552); assay: BSK_LPS_IL1a: BioMAP Diversity Plus: LPS Assay for Interleukin-1 alpha (IL1a) Biomarker Activity (AID 2283080); conditions: primary human HUVEC with PBMC; actives raise or lower the signal
Procedure, shortened: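 Readout is IL-1a level by ELISA, 24 h post-dose, fitted as gain or loss relative to DMSO. System: LPS-activated human primary co-culture of vascular endothelium and peripheral blood mononuclear cells, with parallel SRB total-protein cytotoxicity.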

[17] = read-out: Monocyte Chemoattractant Protein-1 (MCP1), CCL2 (gene 6347); assay: BSK_LPS_MCP1: BioMAP Diversity Plus: LPS Assay for Monocyte Chemoattractant Protein-1 (MCP1) Biomarker Activity (AID 2283081); conditions: primary human HUVEC with PBMC; actives raise or lower the signal
Procedure, shortened: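 Secreted MCP-1 read by ELISA at 24 h post-dosing in an LPS-activated co-culture of endothelial cells with peripheral blood mononuclear cells. Fits run in both directions, DMSO as baseline; parallel SRB staining tracks overt cytotoxicity.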

Measured: outcome

Sequence of E-selectin (Homo sapiens) (P16581 whole entry, looked up): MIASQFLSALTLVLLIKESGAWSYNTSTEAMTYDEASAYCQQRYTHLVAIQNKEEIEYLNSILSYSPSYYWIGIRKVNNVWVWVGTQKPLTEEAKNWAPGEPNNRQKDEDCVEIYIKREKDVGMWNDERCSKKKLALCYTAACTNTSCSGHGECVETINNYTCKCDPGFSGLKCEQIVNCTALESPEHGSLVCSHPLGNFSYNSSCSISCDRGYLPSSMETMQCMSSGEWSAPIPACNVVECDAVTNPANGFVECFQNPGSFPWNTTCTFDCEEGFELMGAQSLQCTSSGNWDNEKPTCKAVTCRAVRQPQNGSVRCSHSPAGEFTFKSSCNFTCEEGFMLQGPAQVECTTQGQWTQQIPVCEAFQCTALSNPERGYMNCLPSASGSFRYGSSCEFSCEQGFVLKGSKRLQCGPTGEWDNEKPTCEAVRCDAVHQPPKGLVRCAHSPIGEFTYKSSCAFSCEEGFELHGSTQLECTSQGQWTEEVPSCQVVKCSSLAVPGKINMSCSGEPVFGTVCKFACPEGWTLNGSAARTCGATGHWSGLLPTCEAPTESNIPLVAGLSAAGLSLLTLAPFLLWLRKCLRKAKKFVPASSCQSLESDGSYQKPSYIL

CCCCC(CC)COC(=O)c1ccc(C(=O)OCC(CC)CCCC)c(C(=O)OCC(CC)CCCC)c1 (configuration not stated)
inactive: all assays above

CN(C)c1ccccc1
not listed: [3]
inactive: all other assays above

CCCCCCCCOC(=O)c1ccc(C(=O)OCCCCCCCC)c(C(=O)OCCCCCCCC)c1
not listed: [3]
inactive: all other assays above
